Results reported in PubChem BioAssay (NCATS).
Inconclusive results are not listed. Activity calls are given as the source filed them. Calls follow the shape of the dose curve; as a rule, active = well fitted cell-killing curve with a large enough effect; inconclusive = small, poorly fitted or top-dose-only effect, or effect the other way; inactive = no such curve, though single readings can be large or run the other way.

Key:
[1] = Quantitative High-Throughput drug screen in 47 multiple myeloma cell lines against the NCATS MIPE library collection: MM1R_ATCC cell viability assay (AID 1918981); also: nearly all actives have a fitted effect of over 35% in size; also: potency is read from the fitted curve at half-maximal effect
How it was run: (§1)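 Readout: median RLU from CellTiter-Glo after 5 min at room temperature. Preceding step was 48 h drug treatment of 500 cells/well at 37 °C, 5% CO2, with DMSO-only and media-only control wells.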

[2] = Quantitative High-Throughput drug screen in 47 multiple myeloma cell lines against the NCATS MIPE library collection: LP1_DSMZ cell viability assay (AID 1918982); also: nearly all actives have a fitted effect of over 35% in size; also: potency is read from the fitted curve at half-maximal effect
How it was run: as §1

[3] = Quantitative High-Throughput drug screen in 47 multiple myeloma cell lines against the NCATS MIPE library collection: KMS28PE_JCRB cell viability assay (AID 1918983); also: nearly all actives have a fitted effect of over 35% in size; also: potency is read from the fitted curve at half-maximal effect
How it was run: as §1

[4] = Quantitative High-Throughput drug screen in 47 multiple myeloma cell lines against the NCATS MIPE library collection: OPM1_PLB cell viability assay (AID 1918989); also: nearly all actives have a fitted effect of over 40% in size; also: potency is read from the fitted curve at half-maximal effect
How it was run: as §1

[5] = Quantitative High-Throughput drug screen in 47 multiple myeloma cell lines against the NCATS MIPE library collection: SKMM1_PLB cell viability assay (AID 1919863); conditions: SKMM1 myeloma viability, CellTiter-Glo ATP, 48 h; viability: stronger effect = lower value; also: nearly all actives have a fitted effect of over 35% in size; also: potency is read from the fitted curve at half-maximal effect
How it was run: as §1

[6] = Quantitative High-Throughput drug screen in 47 multiple myeloma cell lines against the NCATS MIPE library collection: U266_ATCC cell viability assay (AID 1919864); also: nearly all actives have a fitted effect of over 35% in size; also: potency is read from the fitted curve at half-maximal effect
How it was run: as §1

[7] = Quantitative High-Throughput drug screen in 47 multiple myeloma cell lines against the NCATS MIPE library collection: XG6_PLB cell viability assay (AID 1919865); also: nearly all actives have a fitted effect of over 40% in size; also: potency is read from the fitted curve at half-maximal effect
How it was run: as §1

[8] = Quantitative High-Throughput drug screen in 47 multiple myeloma cell lines against the NCATS MIPE library collection: PE2_PLB cell viability assay (AID 1919869); also: nearly all actives have a fitted effect of over 35% in size; also: potency is read from the fitted curve at half-maximal effect
How it was run: as §1

[9] = Quantitative High-Throughput drug screen in 47 multiple myeloma cell lines against the NCATS MIPE library collection: PCM6_Riken cell viability assay (AID 1919870); also: nearly all actives have a fitted effect of over 30% in size; also: potency is read from the fitted curve at half-maximal effect
How it was run: as §1

[10] = Quantitative High-Throughput drug screen in 47 multiple myeloma cell lines against the NCATS MIPE library collection: RPMI8226_ATCC cell viability assay (AID 1919871); also: nearly all actives have a fitted effect of over 30% in size; also: potency is read from the fitted curve at half-maximal effect
How it was run: as §1

[11] = Quantitative High-Throughput drug screen in 47 multiple myeloma cell lines against the NCATS MIPE library collection: OPM2_DSMZ cell viability assay (AID 1919872); also: nearly all actives have a fitted effect of over 30% in size; also: potency is read from the fitted curve at half-maximal effect
How it was run: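 Luminescent ATP measurement with CellTiter-Glo gives viability, scaled between DMSO-only wells (100%) and media-only wells (0%). Cells, 500 per well, faced library compounds for 48 hours at 37C.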

[12] = Quantitative High-Throughput drug screen in 47 multiple myeloma cell lines against the NCATS MIPE library collection: OCIMY7_PLB cell viability assay (AID 1918987); conditions: OCI-MY7 myeloma viability, CellTiter-Glo ATP, 48 h; viability (% of DMSO): at 45.8 µM (top of the series); also: nearly all actives have a fitted effect of over 65% in size; also: potency is read from the fitted curve at half-maximal effect
How it was run: as §1

[13] = Quantitative High-Throughput drug screen in 47 multiple myeloma cell lines against the NCATS MIPE library collection: XG1_PLB cell viability assay (AID 1919866); also: nearly all actives have a fitted effect of over 35% in size; also: potency is read from the fitted curve at half-maximal effect
How it was run: as §1

[14] = Quantitative High-Throughput drug screen in 47 multiple myeloma cell lines against the NCATS MIPE library collection: VP6_DJ cell viability assay (AID 1919867); also: nearly all actives have a fitted effect of over 40% in size; also: potency is read from the fitted curve at half-maximal effect
How it was run: as §1

[15] = Quantitative High-Throughput drug screen in 47 multiple myeloma cell lines against the NCATS MIPE library collection: UTMC2_PLB cell viability assay (AID 1919868); conditions: CellTiter-Glo ATP luminescence, 48 h; viability (% of DMSO control): at 45.8 µM (top of the series); also: nearly all actives have a fitted effect of over 55% in size; also: potency is read from the fitted curve at half-maximal effect
How it was run: as §1

[16] = Quantitative High-Throughput drug screen in 47 multiple myeloma cell lines against the NCATS MIPE library collection: OCIMY5_PLB cell viability assay (AID 1918988); also: nearly all actives have a fitted effect of over 65% in size; also: potency is read from the fitted curve at half-maximal effect
How it was run: as §1

[17] = Quantitative High-Throughput drug screen in 47 multiple myeloma cell lines against the NCATS MIPE library collection: KMS11_JCRBsus cell viability assay (AID 1919873); also: nearly all actives have a fitted effect of over 50% in size
How it was run: as §1

[18] = Quantitative High-Throughput drug screen in 47 multiple myeloma cell lines against the NCATS MIPE library collection: KMS28BM_JCRB cell viability assay (AID 1919874); also: nearly all actives have a fitted effect of over 35% in size
How it was run: as §1

[19] = Quantitative High-Throughput drug screen in 47 multiple myeloma cell lines against the NCATS MIPE library collection: L363_DSMZ cell viability assay (AID 1918984); also: nearly all actives have a fitted effect of over 40% in size; also: potency is read from the fitted curve at half-maximal effect
How it was run: as §1

[20] = Quantitative High-Throughput drug screen in 47 multiple myeloma cell lines against the NCATS MIPE library collection: KMS34_JCRB cell viability assay (AID 1918985); also: nearly all actives have a fitted effect of over 40% in size; also: potency is read from the fitted curve at half-maximal effect
How it was run: as §1

NC(=O)c1ncn([C@@H]2O[C@H](CO)[C@@H](O)[C@@H]2O)c1N
inactive: Potency [1] | Potency [2] | Potency [3] | Potency [4] | viability [5] 159% | Potency [6] | Potency [7] | Potency [8] | Potency [9] | Potency [10] | Potency [11]

O=c1c(O)c(-c2ccc(O)c(O)c2)oc2cc(O)ccc12
active: Potency [1] 23500 nM | Potency [2] 23500 nM | Potency [12] 6620 nM | Potency [7] 18700 nM | Potency [13] 13200 nM | Potency [14] 14800 nM | Potency [15] 13200 nM | Potency [8] 14800 nM | Potency [9] 9350 nM | Potency [11] 23500 nM

C[C@@H](NCc1cc2ccccc2[nH]1)c1cccc2ccccc12
inactive: Potency [1] | Potency [2] | Potency [3] | Potency [16] | viability [5] 132% | Potency [6] | Potency [7] | Potency [14] | Potency [9] | Potency [10] | Potency [11] | Potency [17] | Potency [18]

CNC(=O)c1cccc(-c2ccc3c(N4CCOC[C@H]4C)nc(N4CCOC[C@H]4C)nc3n2)c1
active: Potency [1] 66.2 nM | Potency [3] 18.7 nM | Potency [19] 11.8 nM | Potency [20] 59 nM | viability (% of DMSO) [12] 66.1% | Potency [16] 5900 nM | Potency [4] 105 nM | Potency [5] 66.2 nM | Potency [6] 469 nM | Potency [7] 83.3 nM | Potency [13] 11.8 nM | Potency [14] 13.2 nM | Potency [15] 59 nM | Potency [8] 83.3 nM | Potency [9] 118 nM | Potency [10] 20.9 nM | Potency [11] 105 nM

N[C@H]1CN(c2c(F)cc3c(=O)c(C(=O)O)cn(C4C[C@@H]4F)c3c2Cl)CC12CC2 (stereo partly drawn)
active: Potency [16] 20900 nM
inactive: Potency [1] | Potency [2] | Potency [19] | Potency [12] | Potency [4] | Potency [7] | Potency [13] | Potency [14] | Potency [8] | Potency [9] | Potency [17] | Potency [18]

OCCN1C[C@H](O)[C@@H](O)[C@H](O)[C@@H]1CO
inactive: Potency [1] | Potency [2] | Potency [19] | Potency [20] | Potency [4] | viability [5] 126% | Potency [7] | Potency [14] | Potency [15] | Potency [8] | Potency [11] | Potency [17]

O=C1NC(O)CCN1[C@@H]1O[C@H](CO)[C@H](O)[C@H]1O (stereo partly drawn)
inactive: Potency [1] | Potency [3] | Potency [4] | viability [5] 122% | Potency [6] | Potency [7] | Potency [8] | Potency [11] | Potency [17] | Potency [18]
active: Potency [2] 5900 nM | Potency [13] 11800 nM
